# Results reported in PubChem BioAssay.
# The source made the active and inactive calls.
# How the values were obtained:
# [1] = molecular target: Albumin (Bos taurus) (UniProt P02769); assay: compounds binding labelled BSA control protein – biochemical, small-molecule microarray, Alexa647 label, 635/667 nm fluorescence, artefact control for SMM control protein annotation, profiling panel (AID 1118); conditions: BSA-A647 binding, fluorescence 635 nm, higher = more signal;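 note: score merges 667 nm emission intensity and signal-to-noise per printed compound spot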
# Chain of Albumin (Bos taurus) (P02769 whole entry, looked up): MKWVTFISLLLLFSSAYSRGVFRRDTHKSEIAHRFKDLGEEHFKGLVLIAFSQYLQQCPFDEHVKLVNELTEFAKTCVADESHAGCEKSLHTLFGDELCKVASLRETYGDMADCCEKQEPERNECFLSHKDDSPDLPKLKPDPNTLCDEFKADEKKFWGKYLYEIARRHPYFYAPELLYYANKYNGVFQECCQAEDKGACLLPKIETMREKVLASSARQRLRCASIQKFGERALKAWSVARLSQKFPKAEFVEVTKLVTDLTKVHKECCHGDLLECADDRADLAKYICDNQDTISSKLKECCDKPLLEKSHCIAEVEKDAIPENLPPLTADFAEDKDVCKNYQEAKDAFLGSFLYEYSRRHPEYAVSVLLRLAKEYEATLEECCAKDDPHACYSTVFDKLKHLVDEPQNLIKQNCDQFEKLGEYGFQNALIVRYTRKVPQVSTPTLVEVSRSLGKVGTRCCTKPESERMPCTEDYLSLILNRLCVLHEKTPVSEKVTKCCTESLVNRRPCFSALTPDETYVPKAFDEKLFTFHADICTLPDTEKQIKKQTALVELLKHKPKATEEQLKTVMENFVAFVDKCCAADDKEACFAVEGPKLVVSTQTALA
# [2] = probe aXIP binding to arrayed compounds – biochemical, NeuroSMM set, 635/667 nm fluorescence, primary screen (AID 1119); conditions: small-molecule microarray, higher = more signal, called active from +8 up or from −8 down;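 note: probe is the protein aXip251-270 applied at 1 µg/mL to compound-printed slides; binding of probe to printed compounds measured as 667 nm fluorescence plus signal to noise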
# [3] = probe aNOTCH3 binding on compound microarray – biochemical, small-molecule microarray, 635/667 nm fluorescence, primary screen (AID 1120); conditions: higher = more signal;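 note: probe is a biotin-tagged antibody raised against NOTCH3 rather than NOTCH3 protein; score merges spot fluorescence near 667 nm with spot signal to noise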
# [4] = probe aNOTCH2 binding on compound microarray – biochemical, small-molecule microarray, 635/667 nm fluorescence, primary screen (AID 1121); conditions: higher = more signal;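 note: score merges feature fluorescence read at 667 nm with its signal to noise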
# [5] = molecular target: Carbonic anhydrase 2 (Homo sapiens) (UniProt P00918); assay: compounds binding carbonic anhydrase 2 – biochemical, small-molecule microarray, Alexa647-labelled CAII, profiling panel (AID 1122); conditions: CAII-A647 binding fluorescence, higher = more signal
# [6] = COS7 lysate on small-molecule microarray, probe aHis, 635 nm (AID 1123); conditions: COS7 cell lysate, fluorescence, higher = more signal;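 note: z-score combines 667nm fluorescence intensity with signal-to-noise per printed compound spot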
# [7] = probe aLAP1 signal on lysate-treated microarray – cell lysate, small-molecule microarray, COS7 lysate, primary screen (AID 1124); conditions: probe aLAP1, fluorescence, higher = more signal;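 note: lysate comes from COS7 cells expressing LAP1 and is applied at 0.3 µg/mL; score merges spot fluorescence near 667 nm with signal-to-noise over triplicate slides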
# [8] = test system: Sam68 (KHDRBS1); assay: compounds binding KHDRBS1 protein – biochemical, small-molecule microarray, 635 nm fluorescence, primary screen (AID 1125); conditions: higher = more signal;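 note: score merges 667 nm channel intensity with signal to noise over triplicate slides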
# [9] = test system: Chordin-like protein 2 (CHRDL2); assay: compounds binding chordin-like 2 – biochemical, small-molecule microarray, 635 nm fluorescence, primary screen (AID 1126); conditions: fluorescence 635 nm, higher = more signal;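 note: printed compound slides probed with Chrdl2 protein at 4 µg/mL for 1 h at 4 C; score merges 667 nm emission intensity with signal to noise over three replicate slides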
# [10] = molecular target: Concanavalin-A (Canavalia ensiformis) (UniProt P02866); assay: compounds binding concanavalin A lectin – biochemical, small-molecule microarray, Alexa647 label, 635 nm, artefact control for SMM control protein annotation, primary screen (AID 1127); conditions: ConA-A647 binding fluorescence, higher = more signal;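 note: z combines 667 nm emission intensity with signal-to-noise across three replicate slides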
# Chain of Concanavalin-A (Canavalia ensiformis) (P02866 whole entry, looked up): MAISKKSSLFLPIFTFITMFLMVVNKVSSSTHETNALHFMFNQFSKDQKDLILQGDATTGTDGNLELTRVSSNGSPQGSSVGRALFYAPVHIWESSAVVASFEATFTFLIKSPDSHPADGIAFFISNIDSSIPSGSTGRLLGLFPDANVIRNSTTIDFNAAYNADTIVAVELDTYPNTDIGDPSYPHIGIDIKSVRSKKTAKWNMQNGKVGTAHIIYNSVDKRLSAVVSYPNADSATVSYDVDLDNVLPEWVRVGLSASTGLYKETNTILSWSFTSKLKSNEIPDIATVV
# [11] = compounds binding Alexa647 anti-His antibody – biochemical, small-molecule microarray, 635 nm fluorescence, artefact control for SMM control protein annotation, primary screen (AID 1128); conditions: higher = more signal;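 note: score merges feature fluorescence with signal-to-noise for each printed compound spot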
# [12] = test system: Human papillomavirus type 1a E7 protein (residues 1-88); assay: HPV1a E7 small-molecule binders, primary screen, biochemical, small-molecule microarray, residues 1-88, 635 nm (AID 1129); conditions: small-molecule microarray binding, fluorescence 635 nm; higher = more signal
# [13] = molecular target: Focal adhesion kinase 1 (Homo sapiens) (UniProt Q05397); assay: PTK2 protein binding on printed compound slides – biochemical, small-molecule microarray, 635/667 nm fluorescence, BSA, DTT, primary screen (AID 1130); conditions: 635 nm fluorescence, higher = more signal;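 note: composite of spot emission at 667 nm and signal to noise over triplicate slides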
# Chain of Focal adhesion kinase 1 (Homo sapiens) (Q05397 whole entry, looked up): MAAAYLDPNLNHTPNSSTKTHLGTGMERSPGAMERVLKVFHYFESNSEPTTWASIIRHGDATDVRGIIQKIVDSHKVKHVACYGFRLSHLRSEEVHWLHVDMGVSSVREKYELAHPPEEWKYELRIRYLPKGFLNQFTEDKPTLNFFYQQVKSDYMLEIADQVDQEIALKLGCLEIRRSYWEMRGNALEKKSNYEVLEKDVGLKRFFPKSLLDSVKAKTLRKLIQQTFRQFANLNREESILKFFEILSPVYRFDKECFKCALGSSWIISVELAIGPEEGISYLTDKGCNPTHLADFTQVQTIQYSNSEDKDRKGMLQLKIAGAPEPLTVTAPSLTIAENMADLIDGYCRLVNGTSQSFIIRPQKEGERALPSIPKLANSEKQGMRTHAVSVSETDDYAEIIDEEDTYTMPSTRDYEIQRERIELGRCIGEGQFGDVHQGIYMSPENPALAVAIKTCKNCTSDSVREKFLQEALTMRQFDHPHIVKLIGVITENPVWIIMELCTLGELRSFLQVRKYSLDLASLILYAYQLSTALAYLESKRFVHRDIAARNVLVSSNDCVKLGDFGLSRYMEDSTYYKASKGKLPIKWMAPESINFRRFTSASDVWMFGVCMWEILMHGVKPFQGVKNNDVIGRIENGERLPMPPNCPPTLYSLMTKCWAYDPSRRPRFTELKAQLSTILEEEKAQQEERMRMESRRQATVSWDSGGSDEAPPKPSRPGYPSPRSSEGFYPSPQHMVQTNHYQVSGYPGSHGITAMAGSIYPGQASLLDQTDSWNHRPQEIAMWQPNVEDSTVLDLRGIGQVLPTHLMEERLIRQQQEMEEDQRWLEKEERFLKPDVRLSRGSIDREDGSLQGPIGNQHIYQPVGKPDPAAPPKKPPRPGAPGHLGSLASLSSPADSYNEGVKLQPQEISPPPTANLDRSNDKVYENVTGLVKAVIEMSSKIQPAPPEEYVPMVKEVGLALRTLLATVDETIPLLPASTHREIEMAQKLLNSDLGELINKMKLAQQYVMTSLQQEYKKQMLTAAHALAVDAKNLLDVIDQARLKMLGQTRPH
# [14] = test system: Fibrinogen (Alexa647-labelled); assay: Alexa647-fibrinogen binding to printed small molecules – biochemical, small-molecule microarray, 635/667 nm fluorescence, artefact control for SMM control-protein annotation, profiling panel (AID 1131); conditions: fibrinogen-A647 binding fluorescence, higher = more signal;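 note: z-score merges 667 nm fluorescence with per-spot signal-to-noise over triplicate slides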
# [15] = molecular target: Follistatin (Homo sapiens) (UniProt P19883); assay: FST protein binding to printed compounds – biochemical, small-molecule microarray, 635/667 nm fluorescence, primary screen (AID 1132); conditions: 635 nm fluorescence, higher = more signal
# Chain of Follistatin (Homo sapiens) (P19883 whole entry, looked up): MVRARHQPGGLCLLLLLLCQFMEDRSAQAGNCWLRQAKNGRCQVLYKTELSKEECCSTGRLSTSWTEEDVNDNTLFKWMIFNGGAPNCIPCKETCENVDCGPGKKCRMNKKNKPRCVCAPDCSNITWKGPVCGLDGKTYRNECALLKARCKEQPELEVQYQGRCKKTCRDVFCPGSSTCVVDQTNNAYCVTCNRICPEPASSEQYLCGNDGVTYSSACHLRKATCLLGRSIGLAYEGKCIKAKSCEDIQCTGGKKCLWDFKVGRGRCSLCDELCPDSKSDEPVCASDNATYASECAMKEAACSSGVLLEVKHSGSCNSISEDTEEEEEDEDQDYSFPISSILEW
# [16] = molecular target: Fibroblast growth factor 2 (Homo sapiens) (UniProt P09038); assay: basic fibroblast growth factor binding to printed compounds – biochemical, small-molecule microarray, 635/667 nm fluorescence, primary screen (AID 1133); conditions: FGF2, fluorescence 635/667, higher = more signal
# Chain of Fibroblast growth factor 2 (Homo sapiens) (P09038 whole entry, looked up): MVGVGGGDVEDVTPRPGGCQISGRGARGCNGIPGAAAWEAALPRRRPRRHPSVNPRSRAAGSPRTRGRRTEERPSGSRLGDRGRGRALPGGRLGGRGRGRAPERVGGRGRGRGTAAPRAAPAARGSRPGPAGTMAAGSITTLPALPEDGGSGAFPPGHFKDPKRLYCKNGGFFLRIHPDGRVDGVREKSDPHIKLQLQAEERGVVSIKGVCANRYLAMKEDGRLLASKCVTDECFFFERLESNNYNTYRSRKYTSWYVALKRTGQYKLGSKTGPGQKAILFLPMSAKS
# [17] = JC-1 mitochondrial potential readout, lung cancer cells – cell-based, A549, JC-1 fluorescence, basal, 24 h, 100 nL, profiling panel (AID 1138); conditions: higher = more signal;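 note: A549 lung adenocarcinoma cells under basal conditions with no added stimulus; test concentration not given here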
# [18] = test system: Lefty1; assay: Lefty1 protein binding to printed compounds – biochemical, small-molecule microarray, 635/667 nm fluorescence, primary screen (AID 1139); conditions: fluorescence 635/667, higher = more signal
# [19] = test system: wheat germ agglutinin (Triticum aestivum), Alexa647-labelled; assay: Alexa647-WGA lectin binding to printed small molecules – biochemical, small-molecule microarray, 635/667 nm fluorescence, artefact control for SMM control-protein annotation, profiling panel (AID 1140); conditions: WGA-A647 binding, 635 nm fluorescence, higher = more signal;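 note: score merges 667 nm feature emission with signal to noise over triplicate slides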
# [20] = molecular target: Luciferin 4-monooxygenase (Photinus pyralis) (UniProt P08659); assay: inhibition of purified Photinus pyralis luciferase – biochemical, luminescence, purified enzyme, 2006 set, primary screen (AID 1141); conditions: purified firefly luciferase, SteadyGlo luminescence, 30 min; higher = more signal, called active from +8 up or from −8 down;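 note: cell-free assay with purified firefly luciferase at 100 ng per well in PBS; test concentration not given here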
# Chain of Luciferin 4-monooxygenase (Photinus pyralis) (P08659 whole entry, looked up): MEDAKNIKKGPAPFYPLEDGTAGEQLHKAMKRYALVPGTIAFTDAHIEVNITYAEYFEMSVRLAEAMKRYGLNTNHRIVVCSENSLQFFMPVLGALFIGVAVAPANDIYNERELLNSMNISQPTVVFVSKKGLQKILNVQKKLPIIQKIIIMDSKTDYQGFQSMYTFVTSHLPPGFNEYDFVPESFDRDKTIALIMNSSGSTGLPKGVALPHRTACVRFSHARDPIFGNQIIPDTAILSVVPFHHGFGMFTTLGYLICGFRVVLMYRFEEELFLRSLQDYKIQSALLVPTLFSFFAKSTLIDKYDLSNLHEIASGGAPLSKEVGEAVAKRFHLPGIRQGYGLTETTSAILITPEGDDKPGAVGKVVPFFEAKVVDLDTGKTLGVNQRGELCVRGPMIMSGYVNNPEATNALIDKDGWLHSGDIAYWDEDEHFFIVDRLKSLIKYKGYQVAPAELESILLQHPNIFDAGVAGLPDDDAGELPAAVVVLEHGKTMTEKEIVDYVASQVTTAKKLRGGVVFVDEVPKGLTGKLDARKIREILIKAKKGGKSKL
SMILES,composite z-score [1],composite Z-score [2],composite z-score [3],composite z-score [4],composite z-score [5],composite z-score [6],composite z-score [7],composite z-score [8],composite z-score [9],composite z-score [10],composite z-score [11],composite z-score [12],composite z-score [13],composite z-score [14],composite z-score [15],composite z-score [16],z-score [17],composite z-score [18],composite z-score [19],z-score [20]
CN(C)CCCNC(=O)[C@@]1(c2ccc([N+](=O)[O-])cc2)CC(=O)N(CC23CC4CC(CC(C4)C2)C3)[C@@H]1c1ccc(CO)cc1I,0.685,-0.729 (inactive),0.095,-0.0877,0.511,2.86,0.457,1.28,0.731,1.14,1.46,1.21,-0.0381,0.846,1.35,1.34,-2.32,1.5,0.674,-1.46 (inactive)
CN1C(=O)C2C=CC(C(O)C#Cc3ccccc3)N(Nc3ccccc3)C2C1=O (stereo not given),1.03,-0.0662 (inactive),0.405,0.0363,0.663,2.96,0.553,1.35,-0.0655,1.09,0.974,1.24,0.884,0.985,1.18,0.101,1.11,0.473,1.24,-1.21 (inactive)
O=C(CS)NCCCCCNC(=O)[C@@H]1C[C@@H]2C(=O)N3CCC[C@H]3C(=O)N2[C@@H]1c1cccc(OCCO)c1,-0.105,1.11 (inactive),-0.284,-0.258,0.747,2.18,0.503,0.246,0.712,0.91,2.66,1.21,0.515,-0.561,1.28,1.24,0.777,-0.283,-0.161,-1.38 (inactive)
CCOC(=O)C1=CC[C@@H](c2cccc(Cl)c2)N(S(=O)(=O)c2ccc(C)cc2)C1,0.839,-0.659 (inactive),-0.0661,-0.0488,0.685,2.15,0.568,0.674,0.0917,0.721,1.66,1.14,0.399,-0.112,0.191,-0.0072,2.48,-0.345,0.844,-2.75 (inactive)
COC(=O)[C@@]1(Cc2ccccc2)[C@H]2c3cc(C(=O)N(C)C)n(CCc4ccc(O)c(OC)c4)c3C[C@H]2CN1C(=O)c1ccccc1,0.374,-0.372 (inactive),0.742,0.401,0.126,0.316,0.638,0.169,0.314,0.151,0.964,0.88,0.0098,0.814,0.168,0.273,0.153,0.0511,0.0048,0.554 (inactive)
